Reference: PubChem BioAssay AID504697 (The Scripps Research Institute Molecular Screening Center, 2011)
Calls of active or inactive are those of the source.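 The calls were made as follows: active = EC50 at or below 10 µM; inactive = EC50 above 10 µM.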

Assay: fluorescence interference artefacts, compound only, dose response, artefact control for cardiac thin filament activator project, biochemical, no RTF in test wells (AID 504697);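 also: emission near 535 nm under roughly 485 nm excitation as for IANBD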
Conditions: compound-only fluorescence in RTF assay buffer with Ca2+ (no RTF in test wells), artifact counterscreen

Row | Compound | EC50
1 | CC(/C=N/Nc1ccc2nncn2n1)=C\c1ccccc1 | > 71.5 µM (inactive)
2 | O=[n+]1c2c(n([O-])c3ccccc31)CCC2 | > 71.5 µM (inactive)
3 | CC(=O)Oc1ccc(N2C(=O)C3C(C2=O)C(C(=O)c2ccc(Cl)cc2)N2CCCC32)cc1 (stereo unspecified) | 58.7 µM (inactive)
4 | COC(=O)C(=N/Nc1ccccc1C(=O)OC)/C(C)=N/O | > 71.5 µM (inactive)
5 | Cc1cc(C=C2C(=O)c3ccccc3C2=O)c(C)n1-c1ccccc1 | 29.9 µM (inactive)
6 | Cc1ccc(-c2ccc(OC(=O)c3ccc(=O)[nH]c3)c(C)c2)cc1 | > 71.5 µM (inactive)
7 | Cc1ccc(NC(=O)CN(C)c2ccc(S(=O)(=O)N3CCCC3)cn2)cc1 | > 71.5 µM (inactive)
8 | O=C(c1cnc2ccccc2n1)N1CCN(c2ccc(C(F)(F)F)cn2)CC1 | > 71.4 µM (inactive)
9 | CC(C)Sc1nc2ccc(Br)cc2[nH]1 | > 71.4 µM (inactive)
10 | CCN(CC)c1ccc(/C=C2\SC(N)=NC2=O)cc1 | 30.6 µM (inactive)
11 | CC(=O)Oc1ccc(NC(=O)Cc2ccccc2)c(C(=O)O)c1 | > 71.5 µM (inactive)
12 | Cc1ccccc1-n1nnnc1SCC(C)C | > 71.5 µM (inactive)
13 | O=C(Nc1ccc(C(=O)N2CCOCC2)cc1)Nc1cccc(Cl)c1 | > 71.5 µM (inactive)
14 | O=[N+]([O-])c1ccc(/C=C/C2=NN(c3ccccc3)C(c3ccco3)C2)cc1 (stereo unspecified) | 1.04 µM (active)
15 | N#C/C(=C\c1ccc(-c2ccc(F)cc2)o1)C(=O)Nc1nc(-c2cccs2)cs1 | > 71.5 µM (inactive)
16 | Cc1nnc(SCC(=O)NC(C)(C)C)n1C1CCCCC1 | > 71.5 µM (inactive)
17 | CN(C)CCN(C)Cc1c2ccccc2c(CN(C)CCN(C)C)c2ccccc12 | > 71.5 µM (inactive)
18 | O=C(N/N=C/c1sc2ccccc2c1O)c1ccccc1 | 17.9 µM (inactive)
19 | CCN(CC)C(=S)SCC(=O)c1c(C)[nH]c2ccccc12 | > 71.5 µM (inactive)
20 | Cc1ccnc(N/C=C(\C#N)c2nc(-c3cccc(Br)c3)cs2)c1 | 1.59 µM (active)
21 | CCN1C(=O)/C(=C/N2CCc3ccccc32)SC1=S | 10.1 µM (inactive)
